We go through six compounds from PubChem BioAssay AID1645875 (National Center for Advancing Translational Sciences (NCATS), 2021).

Inconclusive results are not listed. Activity calls are given as the source filed them. The call rests on the fitted dose curve; in most records, active means well fitted inhibition curve with a large enough effect; inconclusive means small, poorly fitted or top-dose-only effect; inactive means no such curve, though single readings can be large or run the other way.

Chain of N-terminal Xaa-Pro-Lys N-methyltransferase 1 (Homo sapiens) (Q9BV86 whole entry, looked up): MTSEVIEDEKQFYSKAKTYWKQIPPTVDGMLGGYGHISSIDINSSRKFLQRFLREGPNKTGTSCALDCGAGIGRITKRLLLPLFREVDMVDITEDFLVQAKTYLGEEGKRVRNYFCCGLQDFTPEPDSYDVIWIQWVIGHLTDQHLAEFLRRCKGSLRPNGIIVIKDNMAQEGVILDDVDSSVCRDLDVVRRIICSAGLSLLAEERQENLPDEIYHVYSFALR

The target in this experiment is N-terminal Xaa-Pro-Lys N-methyltransferase 1 (Homo sapiens) (UniProt Q9BV86). Put plainly: Orthogonal qHTS for Inhibitors of N-terminal methyltransferase 1 (NTMT1): ThioGlo Assay. As to conditions: NTMT1 SAHH-coupled ThioGlo fluorescence, 30 min; series mostly up to 84.5 µM. From the text:
Assay Submitter (PI): Rong Huang Ph.D. Purdue University, West Lafayette, IN 47907 The N-terminal methytransferase 1 is the first methyltransferase that methylates protein alpha-N-amines and plays an important role in regulating cell mitosis, chromatin interactions and DNA repair. It is observed to be over-expressed in various cancer patient tissues like malignant melanoma and colorectal cancer tissues. Knockdown of NTMT1 in cancer cells causes cell mitotic defects and enhances sensitivity to DNA damaging chemotherapeutics. […] These critical cellular processes in which NTMT1 is implicated, coupled with emerging links to cellular dysfunction, strengthen the inference that NTMT1 is a compelling novel anticancer target. Progress have been made in understanding the molecular properties of NTMT1 and the biological consequences of protein alpha-N-terminal methylation, but there are no specific small molecule probes available for NTMT1 to fully characterize its MTase activity. To address this unmet need, a panel of assay is created and established to enable quantitative high-throughput screening (qHTS) for novel, potent, and selective small molecule NTMT1 inhibitors. Two orthogonal qHTS that use different reagents (ThioGlo vs. MTaseGlo) are developed for primary robotic screening against the NCATS chemical library of more than 400,000 small molecules. Identified inhibitors are reacquired, validated, and further characterized. […] Early Translation Branch (ETB) National Center for Advancing Translational Sciences (NCATS) National Institute of Health (NIH)
Materials: NTMT1 enzyme, substrate SPKRIA, control peptide RCC1-6 is provided by the Huang laboratory. MTaseGlo Assay: PROTOCOL TABLE; SEQUENCE No. (e.g., 1, 2, 3, etc.); […] (e.g., Cells, Incubation, Reagent, etc.); VALUE; DESCRIPTION 1; Enzyme; 3 uL; Dispense enzyme mixture (final concentrations of 125 nM NTMT1) into Greiner 1536-well black / solid bottom assay plate (Greiner Bio One, Monroe, NC). 2; Compounds; 23 nL; Compounds (at various concentration) and 1uM final concentration of RCC1-6 (SPKRIA) control were transferred via a Kalypsys Pin Tool (Wako USA) equipped with a 1536-slotted pin array (Wako Automation, Richmond, VA). 3; Incubation; 1 min; Incubate at room temperature. 4; Substrate; 1 uL; Dispense 1 uL of substrate solution (100uM SAM, 10uM SAHH, 15uM ThioGlo3 final concentration) was added to the wells bringing the final assay volume to 4uL. The assay plate was covered with metal lids. 5; Detection; Fluorescence; Initial fluorescence readout (background signal) was detected using the ViewLux microplate imager with an excitation filter of 340 nm and 450 nm emission filter. 6; Incubation; 30 min; Assay plates were incubation at room temperature in the dark. 7; Detection; Fluorescence; Final fluorescence readout was detected using the ViewLux microplate imager with an excitation filter of 340 nm and 450 nm emission filter. The data was normalized to the background fluorescence.
For `C[N+]1(C)CCN(c2ccccc2)CC1`, the Potency was 2740 nM (active). `NC(=O)CI`: the Potency was 6890 nM (active). `C[N+]1(C)C2CCC1CC(OC(=O)c1c[nH]c3ccccc13)C2` (stereo unspecified): the Potency was 1940 nM (active). As to `C[N+](C)(C)CC#CCN1CCCC1=O`, the Potency was 1540 nM (active). In the case of `CN[C@@H]1C[C@@H](c2ccc(Cl)c(Cl)c2)c2ccccc21`, the Potency entry was “inactive”. In the case of `NC1CCc2cc(O)c(O)cc2C1` (stereo unspecified) it was 10900 nM (active).
